# KB-3-1 tox: kills parental KB-3-1 adenocarcinoma cells; KB-3-1 viability, CellTiter-Glo ATP luminescence, 72 h; AID 1347075; 400,000 tested, 1.4% active; Potency, µM (series often up to 46.1 µM), hits mostly cytotoxic; note: nearly all actives have a fitted effect of over 60% in size
#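 72 h, 37 °C compound treatment of KB-3-1 parental cells; CellTiter-Glo added, 10 min, luminescence read. Data corrected against DMSO-only plates and normalized before curve fitting.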
# KB-V1 MDR tox: kills drug-selected multidrug resistant KB-V1 cells; 400,000 tested, 3.4% active; KB-V1 MDR cells viability, CellTiter-Glo, 72 h; Potency, µM (doses to about 46.1 µM), actives largely listed as cytotoxic; note: nearly all actives have a fitted effect of over 60% in size
#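 Compound-treated KB-V1 multidrug-resistant cells, 72 h, 37 degrees C; viability by CellTiter-Glo. Fitted qHTS curves give the values.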
# HT1080NT lethal: kills 2HG-producing HT-1080-NT fibrosarcoma cells. HT-1080-NT fibrosarcoma viability, CellTiter-Glo ATP luminescence, 48 h. Potency, µM (doses to about 46.1 µM), for inactives: top-dose activity, negative = less viability, most hits filed as cytotoxic. 360,000 tested, 1.6% active;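 note: NT is the 2HG producing partner of a matched IDH1 knockdown line; 0% = DMSO-treated cells and -100% = media-only wells without cells; nearly all actives have a fitted effect of over 55% in size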
#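 HT-1080-NT; 750 cells/well; 5% FBS RPMI; 48 h compound, 37 degrees C; CellTiter-Glo luminescence; curve fitting and curve-class assignment.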
# HT1080 IDH1KD tx: toxicity to HT-1080 IDH1 knockdown cells (counter line) | AID 686971 | HT-1080 IDH1 knockdown viability, ATP luminescence, 48 h | 360,000 tested, 2% active | Potency, µM (top dose mostly 46.1 µM), inactives show top-dose activity, negative = toxicity, actives largely listed as cytotoxic;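 note: 0% = DMSO wells and -100% = cell-free medium wells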
#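 Knockdown cells (IDH1KD HT-1080) received compounds 2 h after plating at 750 cells/well and were kept 48 h at 37 °C in 5% FBS RPMI. A CellTiter-Glo luminescence read gave % activity for curve fitting.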
# TDP1 cell noCPT: qHTS for Inhibitors of human tyrosyl-DNA phosphodiesterase 1 (TDP1): qHTS in cells in absence of CPT. DT40 Tdp1-/- hTDP1 cells, no CPT, ATP luminescence, 48 h. Potency, µM (doses to about 46.2 µM), for inactives: at the top dose activity change, negative = growth inhibition, usual class: inhibitors. 420,000 tested, 15% active; note: nearly all actives have a fitted effect of over 55% in size
#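 Cells were dispensed at 400 per well, compounds added by pin tool, plates incubated ≥48 hr at 37 °C, then CellTiter-Glo added for 30 min at room temperature before luminescence reading. Line: DT40 Tdp1-/- complemented with hTDP1; camptothecin omitted.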
# DT40 TDP1 CPT: DT40-hTDP1 cell growth loss with CPT | AID 686979 | Potency, µM (top dose mostly 46.2 µM), inactives show top-dose activity change, negative = growth inhibition, actives largely listed as inhibitors | chicken DT40 Tdp1-/-;hTDP1 cells + 20 nM CPT, ATP luminescence, 48 h | 420,000 tested, 12% active; note: nearly all actives have a fitted effect of over 55% in size
#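 Cell growth measured by CellTiter-Glo luminescence after a minimum 48 h, 37 C compound exposure with 20 nM CPT in Tdp1-knockout DT40 cells stably expressing hTDP1, seeded 400/well; qHTS titration format.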
# Numbers without * were called inactive; i = inactive; ? = inconclusive; nt = no result shown. The list is not random: actives were taken first. Their share in the collection is about 19%. Calls come from the whole dose curve; as a rule, active = well fitted curve in the direction sought with a large enough effect; inconclusive = small, poorly fitted or top-dose-only effect, or another doubt; inactive = no such curve, though single readings can be large; an effect the other way counts as inactive or inconclusive. Unless noted, % is set by controls: 0 for no effect and ±100 for the full control effect; potency is the fitted concentration of half-maximal effect.
SMILES,KB-3-1 tox,KB-V1 MDR tox,HT1080NT lethal,HT1080 IDH1KD tx,TDP1 cell noCPT,DT40 TDP1 CPT
Cc1ccn2c(Nc3ccccc3C)c(-c3cccnc3)nc2c1,i,i,10%,-10%,?,16µM*
COc1cc(-c2nc3ccc4ccccc4c3c3c2CCC3)cc(OC)c1OC,i,i,?,?,?,?
CC(C)Oc1cccc(C(=O)C2CCCN(C(=O)c3ccsc3)C2)c1 (configuration not stated),i,i,0%,9%,-1%,1%
COc1ccc(-c2nc3n(n2)C(c2ccccc2F)C(C(=O)Nc2cccnc2)=C(C)N3)cc1OC (configuration not stated),i,i,nt,nt,-92%,?
CCOC(=O)N=Nc1c(O)n(CC)c2ccccc12,i,i,8%,6%,-6%,-23%
CCN(C(=O)c1cccc(S(=O)(=O)N(C)C)c1)C12CC3CC(CC(C3)C1)C2,?,?,-9%,-14%,12µM*,13µM*
CCc1ccc(OCCSc2nc(-c3cccc(C)c3)nc3cc(=O)[nH]n23)cc1,i,i,nt,nt,?,23µM*
COc1ccc(Oc2ncc3nc(-c4ccccc4)c(=O)n(C4CC4)c3n2)cc1,nt,nt,nt,nt,?,-1%
C#CCN(C[C@@H]1[C@@H](OC(=O)NCc2ccco2)[C@@H](OC(=O)NCc2ccco2)CN(C(=O)OC(C)C)N1C(=O)OC(C)C)S(=O)(=O)c1ccc(C)cc1,?,?,-14%,-5%,9.2µM*,15µM*
COc1ccc(Br)cc1/C=N/NS(=O)(=O)c1ccccc1,?,?,?,?,7.3µM*,18µM*
CCOc1ccc2nc(NC(=O)c3cccnc3)sc2c1,?,?,18%,5%,-12%,-22%
CCn1c(C(=O)N2CCC(C(=O)NCCc3ccc(OC)cc3OC)CC2)cc2sccc21,i,i,nt,nt,15µM*,21µM*
O=C(O)c1cc(NC(=O)c2cccc(F)c2)cc(NC(=O)c2cccc(F)c2)c1,i,i,22%,17%,-13%,4%
Cc1cccc(-n2ncc3c(Nc4ccc(Oc5ccc(Cl)cc5)cc4)ncnc32)c1,i,i,nt,nt,15µM*,18µM*
Cc1ccc2c(c1)C(c1ccncc1)=NNC(c1ccccc1)=N2,i,i,17%,15%,2%,-12%
O=[N+]([O-])c1cccc(-c2cnc3ccccc3n2)c1,i,i,19%,9%,-14%,4%
Cc1nn(-c2cccc(Cl)c2)c2nc(C(F)(F)F)[nH]c(=O)c12,i,i,?,?,29µM*,?
Cc1cc(OCC(=O)Nc2cc(-c3nc4ccccc4[nH]3)ccc2C)ccc1Cl,nt,nt,nt,nt,7.3µM*,15µM*
CCOc1ccc(CCNC(=O)CN2C(=O)c3cccnc3Oc3ccc(C)cc32)cc1OCC,i,i,-11%,2%,?,21µM*
COc1ccc(S(=O)(=O)NC(=O)C2(C)CCN2C(=O)C2(c3ccc(Cl)cc3)CCC2)cc1 (configuration not stated),i,i,?,1%,-8%,1%
CCC(=O)c1ccccc1OCCCN1C(=O)NC(C)(C)C1=O,i,?,5%,-3%,-1%,-20%
COc1cc2c(-c3ccc4cc[nH]c4c3)c(-c3ccsc3)oc(=O)c2cc1OC,?,i,-1%,1%,21µM*,18µM*
Cc1cc(=O)oc2c(CN(C)Cc3ccccc3)c(O)ccc12,i,i,22%,16%,-21%,-9%
Cc1ccc2[nH]c(=O)c(CNC(C)(C)C)cc2c1,i,i,-2%,-1%,-15%,-7%
Cc1cccc(CNC(=O)c2ccc(NC(=O)N3CC(C)Sc4ccccc43)cc2)c1 (configuration not stated),i,i,nt,nt,16µM*,21µM*
O=C(NC1CCN(Cc2ccccc2)CC1)c1cccc(Br)c1,i,i,-13%,-12%,?,16µM*

# Screening data deposited in PubChem BioAssay by National Center for Advancing Translational Sciences (NCATS).
